Measured values published in ChEMBL document CHEMBL4513216, “Probing the Open Global Health Chemical Diversity Library for Multistage-Active Starting Points for Next-Generation Antimalarials” (ACS Infect Dis, 2020).
Out of some 68,000 compounds screened, about 2,700 (4%) showed an effect of 50% or more. The full list was thinned out, with strong results kept by preference.

Test system: Plasmodium berghei
Assay: Screen against P. berghei liver stage (PbLuc), transformed with Luciferase, at 2uM
Assay type: functional, HepG2
Settings: tested at 2 uM

| Compound | INHIBITION |
| --- | --- |
| COc1cccc(CN(C)Cc2cc(C#N)ccc2F)c1OC | 56.49% |
| CCS(=O)(=O)NC1CCCN(Cc2ccn(C)c(=O)c2)C1 (centres undefined) | -21.09% |
| Cc1ccsc1C(=O)N1CCc2ncc(CN(C)C)n2CC1 | 23.59% |
| Cc1nc(C)n(CC2CN(Cc3cccc4ccccc34)CCO2)n1 (centres undefined) | -53.98% |
| CN(C)c1nccc(N(C)Cc2nc3ccccc3n2C)n1 | 13.51% |
| CCC(=O)NCc1cc(C2CC2)n(C2CCCC2)n1 | 50.7% |
| CCn1cc(NC(=O)C2CCN(Cc3nc(C)c(C)s3)CC2)cn1 | -3.36% |
| Cc1ccccc1-c1cc(C(=O)NCCN2CCCS2(=O)=O)[nH]n1 | 36.65% |
| CCC[C@@H]1CN(Cc2cc3c(cc2OC)OCO3)C[C@H]1C(=O)O | -23.34% |
| CN(C[C@H]1CN2CC[C@H]1C[C@@H]2CNC(=O)c1ccco1)c1ccccc1 | 65.7% |
| Cn1nc(Br)c2c(NCCN)ncnc21 | 60% |
| COCCCNS(=O)(=O)c1cc(C)sc1C | -11.76% |
| CCC(=O)N1CCC2(CC1)CNC(=O)c1cc(C)ccc1O2 | 61.99% |
| CCNC(=O)CNC(=O)c1nc(C2CC2)n(-c2ccccc2Cl)n1 | 13.01% |
| Cc1nccn1C1CCCN(C(=O)c2sccc2-n2cnnn2)C1 (centres undefined) | -13.92% |
| COc1cccc(CN2C[C@@H]3COC[C@]3(COCc3ccccn3)C2)c1 | 17.35% |
| Cc1cc(C(=O)N2CCCC(Cn3cc(C4CC4)nn3)C2)nc(C)n1 (centres undefined) | 15.27% |
| Fc1ccccc1Sc1ccccc1CNC1=NCCN1 | -39.75% |
| COc1ccc2cc(-c3n[nH]cc3CN3CCSCC3)ccc2c1 | 30.34% |
| CC(NC(=O)NCc1cccnc1N(C)C)c1ccc(F)cc1 (centres undefined) | 59.21% |
| COCCNC(=O)Cn1c(-c2cccc(F)c2)nc(C)c(CCO)c1=O | -4.75% |
| CCn1nc(C)cc1S(=O)(=O)N1CCC2(CCCN(C(C)C)C2=O)C1 (centres undefined) | 55.36% |
| Cn1ccnc1CN1C[C@@H]2OCCN(c3ncccn3)[C@@H]2C1 | 52.17% |
| CN(C)Cc1ccnc(C2CCCN2Cc2ccc(F)cn2)n1 (centres undefined) | 18.38% |
| Cc1cccc(C(=O)N2CCCC2c2c(C)n[nH]c2C)c1 (centres undefined) | 41.84% |
| CC(C)S(=O)(=O)NCC1CCCN(C(=O)c2ccc3c(c2)OCCO3)C1 (centres undefined) | 21.39% |
| CC(C)(C)n1ncc(NCCc2ccccc2C(F)(F)F)c(Cl)c1=O | -59.58% |

| Compound | INHIBITION |
| --- | --- |
| Cc1cc(C)cc(C(=O)Nc2cccc(CN3CCCC3C(N)=O)c2)c1 (centres undefined) | 57.01% |
| CN1CCN(Cc2cccc(NCc3ncc[nH]3)c2)CC1 | 8.37% |
| CC(=O)N(C)c1nc(CN2CCCC2Cn2nc(C)cc2C)cs1 (centres undefined) | -43.47% |
| Cc1c(CNCCCOc2cccnc2)c2ccccc2n1CC(N)=O | 43.87% |
| O=C(Cn1cc(C(=O)O)cn1)Nc1c(Cl)cccc1Cl | 6.26% |
| Cc1sc(-c2ccco2)nc1C(=O)N(CC(N)=O)C1CCCC1 | 61.82% |
| CSc1nccc(NCc2cc3n(n2)CCCN(C(=O)C2CCC2)C3)n1 | -36.65% |
| COc1c(CNCc2ccc(N3CCCC3)nc2)c(C(C)C)nn1C | 20.57% |
| COCCN1CCN(C(=O)c2ccc(C)cc2F)[C@H]2CS(=O)(=O)C[C@H]21 | 32.26% |
| CN1CCC(n2nc(Cc3cccs3)nc2-c2ccncc2)CC1 | 21.97% |
| CC1(C(N)=O)CCCN(c2cnccn2)C1 (centres undefined) | -4.8% |
| CC(c1ccco1)N(C(=O)c1cccc(C#N)c1)C1CC1 (centres undefined) | 32.93% |
| CC(=O)N1CCN(c2cc(-n3cccc3)ncn2)CC1 | 35.36% |
| CN(C)S(=O)(=O)N1CCOC(c2cccc(-c3cncnc3)n2)C1 (centres undefined) | -12.93% |
| Cc1nnc([C@@]23CCO[C@@H]2CCN(S(=O)(=O)c2cccnc2)C3)o1 | 38.17% |
| CN(C)C(=O)CO[C@@H]1CN(Cc2ccccc2)[C@@H]2CCCO[C@@H]21 | 52.66% |
| Cc1ccc(CN2CCNC(C(=O)NC3CC3)C2)cc1C (centres undefined) | 2.6% |
| Cn1cc(-n2cc3nc(N4CCOCC4)[nH]cc-3c2=O)cn1 | 13.95% |
| Cc1nc(CN2CCC3(CC2)NC(=O)CC3c2ccccc2)cs1 (centres undefined) | 44.43% |
| Cn1cc(C(=O)Nc2ccc3c(c2)CN(C(=O)C2CC2)CC3)nn1 | 0% |
| CCc1nnc2n1CCN(Cc1csc(-c3cnn(C)c3)n1)C2 | -4.69% |
| CCOc1ccc(Cl)cc1C1CCCCN1 (centres undefined) | 14.61% |
| CN(C)c1nccc(C2CCCN(C(=O)CO)C2)n1 (centres undefined) | 1.13% |
| Cc1ncsc1C(=O)NC1CCN(c2ncccc2C#N)CC1 | -4.58% |
| CCn1ccnc1CN1CCCN(C(=O)COC2CCCC2)CC1 | 57.81% |
| Cc1cc(C)c2c(N3CCC(C(=O)N4CCCC4)CC3)ncnc2n1 | 36.74% |
| Cc1cccc(C(C(=O)N(C)Cc2ccon2)N(C)C)c1 (centres undefined) | -2.69% |
